The whole screen tested about 360,000 compounds, of which about 16,000 (4.4%) were called active. Inconclusive results (about 9%) are left out. Calls follow the shape of the dose curve; as a rule, active = well fitted inhibition curve with a large enough effect; inconclusive = small, poorly fitted or top-dose-only effect; inactive = no such curve, though single readings can be large or run the other way. The entries come from a sample that favours actives as a whole.
Target: Bromodomain adjacent to zinc finger domain protein 2B (Homo sapiens) (UniProt Q9UIF8)
Experiment: qHTS Assay for Inhibitors of BAZ2B; also: nearly all actives have a fitted effect of over 60% in size
Settings: AlphaScreen BAZ2B-H3K14Ac peptide displacement; series mostly up to 114 µM; activity change, negative = inhibition: at the top concentration
Method in brief: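 AlphaScreen luminescence quantifies BAZ2B engagement of H3K14Ac peptide; the protein and biotinylated peptide are both at 50 nM final, buffer PBS pH 7.4 with 0.01% Tween-20, all steps at room temperature.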
% is scaled to controls: 0 for no effect and ±100 for the full control effect; potency is read from the fitted curve at half-maximal effect.

Chain of Bromodomain adjacent to zinc finger domain protein 2B (Homo sapiens) (Q9UIF8 whole entry, looked up, the tested form may be a part): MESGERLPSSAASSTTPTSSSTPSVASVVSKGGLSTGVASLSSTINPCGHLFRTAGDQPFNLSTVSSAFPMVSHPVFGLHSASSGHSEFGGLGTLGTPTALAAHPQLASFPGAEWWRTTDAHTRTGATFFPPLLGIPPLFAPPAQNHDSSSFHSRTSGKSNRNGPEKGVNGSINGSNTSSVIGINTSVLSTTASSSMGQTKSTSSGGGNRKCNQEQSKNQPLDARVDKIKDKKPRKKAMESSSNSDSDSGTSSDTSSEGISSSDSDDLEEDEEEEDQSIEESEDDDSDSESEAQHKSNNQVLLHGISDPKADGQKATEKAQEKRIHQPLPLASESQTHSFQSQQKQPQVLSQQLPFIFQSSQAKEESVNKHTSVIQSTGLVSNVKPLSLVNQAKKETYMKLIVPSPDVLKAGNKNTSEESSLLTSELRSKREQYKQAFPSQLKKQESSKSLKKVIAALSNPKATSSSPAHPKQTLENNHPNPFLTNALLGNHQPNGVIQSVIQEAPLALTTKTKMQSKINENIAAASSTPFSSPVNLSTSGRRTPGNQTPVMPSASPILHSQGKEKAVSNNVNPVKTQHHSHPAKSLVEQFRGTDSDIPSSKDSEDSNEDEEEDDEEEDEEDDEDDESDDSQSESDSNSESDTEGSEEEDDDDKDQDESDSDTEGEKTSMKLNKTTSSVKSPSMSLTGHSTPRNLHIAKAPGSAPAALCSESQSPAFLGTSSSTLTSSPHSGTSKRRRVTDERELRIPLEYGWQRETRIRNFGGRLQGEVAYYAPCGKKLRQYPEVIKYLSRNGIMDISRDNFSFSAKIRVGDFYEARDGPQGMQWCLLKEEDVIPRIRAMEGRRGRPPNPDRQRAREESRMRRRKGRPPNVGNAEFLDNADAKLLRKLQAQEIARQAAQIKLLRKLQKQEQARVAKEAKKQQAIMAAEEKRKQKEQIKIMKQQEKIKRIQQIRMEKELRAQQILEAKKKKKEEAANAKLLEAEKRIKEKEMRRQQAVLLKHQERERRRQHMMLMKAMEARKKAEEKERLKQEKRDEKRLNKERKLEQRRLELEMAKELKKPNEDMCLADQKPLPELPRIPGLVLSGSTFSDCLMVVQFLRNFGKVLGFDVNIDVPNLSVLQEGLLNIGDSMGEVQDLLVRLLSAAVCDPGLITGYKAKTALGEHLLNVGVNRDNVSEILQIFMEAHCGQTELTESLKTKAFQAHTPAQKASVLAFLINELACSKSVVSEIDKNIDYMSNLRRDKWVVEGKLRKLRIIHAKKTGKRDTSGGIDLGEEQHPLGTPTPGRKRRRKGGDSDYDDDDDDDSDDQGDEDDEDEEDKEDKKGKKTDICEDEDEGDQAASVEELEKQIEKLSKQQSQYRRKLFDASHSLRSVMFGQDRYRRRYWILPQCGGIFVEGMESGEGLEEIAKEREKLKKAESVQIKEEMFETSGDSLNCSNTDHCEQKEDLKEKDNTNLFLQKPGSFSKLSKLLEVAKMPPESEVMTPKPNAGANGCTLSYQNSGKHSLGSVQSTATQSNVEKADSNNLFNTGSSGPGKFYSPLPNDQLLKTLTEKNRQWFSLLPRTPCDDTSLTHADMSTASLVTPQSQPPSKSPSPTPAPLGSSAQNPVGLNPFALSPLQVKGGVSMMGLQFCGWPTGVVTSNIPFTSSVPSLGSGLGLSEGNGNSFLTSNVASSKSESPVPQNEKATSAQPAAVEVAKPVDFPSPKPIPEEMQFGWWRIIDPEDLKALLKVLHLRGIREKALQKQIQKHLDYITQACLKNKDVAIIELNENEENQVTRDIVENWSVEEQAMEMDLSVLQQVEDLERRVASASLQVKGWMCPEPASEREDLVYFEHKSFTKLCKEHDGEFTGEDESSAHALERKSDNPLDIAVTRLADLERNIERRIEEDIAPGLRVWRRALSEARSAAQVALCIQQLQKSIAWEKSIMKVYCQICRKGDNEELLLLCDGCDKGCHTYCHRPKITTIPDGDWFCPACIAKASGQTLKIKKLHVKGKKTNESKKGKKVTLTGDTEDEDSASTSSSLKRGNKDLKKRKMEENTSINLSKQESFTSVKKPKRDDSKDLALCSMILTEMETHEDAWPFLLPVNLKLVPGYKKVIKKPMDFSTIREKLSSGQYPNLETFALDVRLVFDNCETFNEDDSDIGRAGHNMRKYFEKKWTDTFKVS

Activity change, negative = inhibition, inactive:
COc1ccccc1CNC(=O)Cn1nc(C)c2nn(-c3ccc(Cl)cc3)c(C)c2c1=O 5.44%, CC(C)c1ccc(NC(=O)c2cc(S(=O)(=O)N3CCc4ccccc4C3)ccc2F)cc1 6.06%, COc1ccc(CCNC(=O)c2ccc3c(c2)sc2nc(-c4ccc(C)cc4)cn23)cc1OC -0.933%, Cc1nn(-c2ccccc2)c(-n2cccc2)c1C(=O)O 3.55%, COc1ccc(-c2cn3c(n2)sc2cc(C(=O)Nc4ccc(F)cc4)ccc23)cc1 1.57%, CCS(=O)(=O)N1CCc2cc(C(=O)NCc3ccc(C)cc3)ccc21 -4.46%, CCOc1ccccc1NC(=O)CN1CCCN(Cc2cccc(Cl)c2)S1(=O)=O -0.932%, COc1ccc(C)cc1NC(=O)NCc1ccccn1 -14.3%, Cc1[nH]c2ccc(C(=O)N3CCN(C)CC3)cc2c1C -22.3%, COCCCNC(=O)c1ccc(NC(=O)c2nsc3ccccc23)cc1 -0.501%, COc1ccc(OC)c(NC(=O)CN(C)CCOc2ccc(Br)cc2)c1 -0.9%, CCOc1ccc(NC(=O)c2cc3c(=O)n(Cc4cccs4)ccc3nc2C)cc1 -15.9%, O=C(CC1N=C2c3ccccc3N=C(SCc3ccc(F)cc3)N2C1=O)NCc1cccs1 (centres undefined) 9.88%, CCCC(=O)Nc1ccc(NC(=O)c2sc3ccccc3c2Cl)cc1 -3.87%, Cc1cc(OCCCC(=O)NCCN2C(=O)S/C(=C\c3cccnc3)C2=O)ccc1Cl 6.35%, Fc1ccc(C(Nc2ccc(Cl)c(C(F)(F)F)c2)c2nnc(-c3ccccc3)o2)cc1 (centres undefined) 0.454%, Cc1ccc(-n2c(=O)c3cccnc3n2CC(=O)Nc2ccccc2C(F)(F)F)cc1C 12.9%, Cc1ccc(N(CC(=O)NCC(C)c2ccccc2)S(=O)(=O)N(C)C)cc1 (centres undefined) 3.62%, CC(C)CC(=O)NCC(c1ccc2c(c1)OCO2)N1CCN(c2ccc(F)cc2)CC1 (centres undefined) 22.9%, CCCCOC(=O)CSc1ncnc2sc3c(c12)CCC(C)C3 (centres undefined) 18.9%, CCOC(=O)c1cccc(NC(=O)Cn2cnc3nc4c(cc3c2=O)CCCC4)c1 0.226%, Cc1ccc(-c2nn(CCC(=O)Nc3ccc(Cl)c(Cl)c3)c(=O)c3ccccc23)cc1 -11.8%, Cc1cccc(NC(=O)c2nc(S(=O)(=O)Cc3ccccc3)ncc2Cl)c1 -35.2%, COc1ccc(-n2c(SC)nc3sc4c(c3c2=O)CCN(C(C)=O)C4)cc1 4.86%, CC(=O)NCC(=O)N1CCCC(C(=O)c2ccc3c4c(cccc24)CC3)C1 (centres undefined) -9.91%, O=C(/C=C/c1ccccc1)Nc1cc(-c2nc3cc(Cl)ccc3o2)ccc1Cl -6.45%, COc1ccc(-c2nc(S(=O)(=O)c3ccccc3)c(N3CCCCC3)o2)cc1 1.28%, CCc1ccc(C(=O)CC2(O)C(=O)N(CCc3ccccc3)c3ccc(Br)cc32)cc1 (centres undefined) -18.3%, O=C(Cn1cc(SCc2cccc(Cl)c2)c2ccccc21)N1CCCCC1 1.17%, COc1ccccc1OCC(=O)OCc1cc(-c2ccco2)on1 12.1%, CC(=O)c1ccc(NC(=O)CSc2nnc(NC(=O)Nc3ccccc3)s2)cc1 7.08%, Cc1nc(N2CCOCC2)c2c(C(=O)NCc3cccc(Cl)c3)c(C)oc2n1 9.33% [at 57.1 µM], Cc1ccccc1Cn1nc(C)c(NC(=O)c2cc(-c3ccc(F)cc3)on2)c1C 2.54%, COc1ccc(/C=C/C(=O)OCC(=O)Nc2cccc(Oc3ccccc3)c2)c(OC)c1 0.384%, CCOc1ccc(CNCc2c(C(=O)O)c(C)n(Cc3cccc(OC)c3)c2C)cc1OC -11.8%, Cc1cccc(NC(=O)N2CCC(CN3CCc4ccccc4C3)CC2)c1C -0.909%, COc1cc(-c2nn3c(-c4cccc(C)c4)nnc3s2)cc(OC)c1OC -1.78%, COc1ccc(Cl)cc1S(=O)(=O)N1CCN(CC(=O)C(C)(C)C)CC1 10.4%

Potency, inactive:
Cc1ccc(COC(=O)CN2C(=O)NC3(CCCC3)C2=O)cc1

Potency, active:
Cc1ccc(CCCOC(=O)C[N+]2(C)CCCC2)cc1 50.1 µM, Cc1ccccc1Nc1scc(-c2ccc(Br)cc2)[n+]1-c1ccccc1C 11.2 µM, O=C1c2ccccc2C(=O)c2c1cccc2N1CCN(Cc2ccccc2)CC1 5.01 µM, C/C=C/c1ccc(OCCCCN2CCC(C)CC2)c(OC)c1 35.5 µM, CC(O)CN(Cc1ccc(Cl)cc1)CC(C)O (centres undefined) 56.2 µM, O=C1/C(=C/c2cccs2)SC(=S)N1C1CCS(=O)(=O)C1 (centres undefined) 22.4 µM, Cc1ccc(OCC(=O)Nc2ccc(N3CCN(C(=O)c4ccco4)CC3)cc2)c(C)c1 31.6 µM, Cc1ccc(CN2CCN(c3ncccn3)CC2)c(C)c1 50.1 µM, O=[N+]([O-])c1cc(C(F)(F)F)ccc1NN=C1CCCC1 10 µM, O=S(=O)(c1cccc2nonc12)N1CCN(c2cccc(Cl)c2)CC1 50.1 µM

Reference: PubChem BioAssay AID504333 (National Center for Advancing Translational Sciences (NCATS), 2011)
